Screening results deposited in PubChem BioAssay by Columbia University Molecular Screening Center.
VCAM1 TNFa inh: inhibitors of TNFa-induced VCAM1 expression, primary screen, imaging, HUVEC, TNFa stimulus, immunofluorescence | HUVEC TNFa-induced VCAM-1 immunofluorescence, high-content imaging | inhibition, % at 2 µM | 95,000 compounds, 0.48% hits | AID 802, 2007;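 active means inhibition above the batch mean plus 3 SD, with images confirmed as a hit by eye, cut at about 37% in these data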;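 further: 0% = TNF-stimulated DMSO wells and 100% = unstimulated control wells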
IL1B NFkB inh: inhibitors of IL-1B driven NFkB p65 nuclear import, primary screen, imaging, HUVEC, IL-1B stimulus, high-content imaging; inhibition, % at 2 µM; 94,000 compounds, 0.43% hits; HUVEC IL-1B NFkB p65 nuclear translocation imaging; AID 796, 2007;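 active means inhibition above about 30% together with a positive call from visual inspection of the well image, limit read from the data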;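 further: nuclear over cytoplasmic p65 intensity ratio measured by imaging; 0% = IL-1B stimulated DMSO wells and 100% = unstimulated DMSO wells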
HUVEC tox TNFa: cytotoxicity in TNFa-stimulated HUVEC, primary screen, cytotoxicity control for VCAM1 expression modulator project, imaging, Hoechst nuclei count. AID 848, 2007. HUVEC TNFalpha-stimulated, Hoechst cell count. 93,000 compounds, 0.17% hits. cell count reduction, % at 2 µM;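 active means cell count reduction exceeding the screen mean by over 5 SD, scaled to untreated wells per plate, cut at about 78% in these data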;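 further: cells counted after 24 h of TNF alpha exposure following the 1 h pretreatment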
HUVEC tox IL1B: cytotoxicity in IL-1B stimulated HUVEC, primary screen, cytotoxicity control for IL-1B NFkB translocation project, imaging, Hoechst nuclear count, IL-1B stimulus. cell count reduction, % at 2 µM. 94,000 compounds, 0.41% hits. HUVEC cell count loss. AID 845, 2007;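 active means cell count reduction more than 3 SD above the screen-wide mean, cut at about 70% in these data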;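 further: normalized per plate to untreated control cells as the no-loss baseline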
NFkB transloc pot: enhancers of NFkB p65 translocation in HUVEC – imaging, IL-1B stimulus, high-content imaging, primary screen. 94,000 compounds, 0.3% hits. activation, % at 2 µM. HUVEC IL-1B NFkB p65 nuclear translocation imaging;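 active means activation above 40%, about the mean plus 3 SD, also judged a hit on visual image review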;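 further: percent activation is computed from the nuclear over cytoplasmic p65 intensity ratio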
* marks the source's active call; other numbers are inactive results. Sampled rows, rich in hits. Any-hit rate of the full collection: about 1.5%.

Screening Cc1cc2ccccc2c(=O)n1CC(=O)N1CCN(c2cccc(Cl)c2)CC1 returned IL1B NFkB inh -2, HUVEC tox IL1B -5 and NFkB transloc pot 2.
For CCn1c(SCC(=O)N2CCN(c3cccc(Cl)c3)CC2)nc2ccccc2c1=O the results were VCAM1 TNFa inh 96*, IL1B NFkB inh 0, HUVEC tox TNFa -1, HUVEC tox IL1B -8 and NFkB transloc pot 0.
For O=C1CCCCCCC1Sc1ccccc1[N+](=O)[O-] (stereo unspecified) the results were VCAM1 TNFa inh 13, IL1B NFkB inh -23, HUVEC tox TNFa -5, HUVEC tox IL1B 11 and NFkB transloc pot 23.
For COc1ccc(CCn2c(SCC(=O)Nc3cc(C)on3)nc3ccccc3c2=O)cc1OC the results were VCAM1 TNFa inh 38, IL1B NFkB inh 3, HUVEC tox TNFa 87*, HUVEC tox IL1B -5 and NFkB transloc pot -3.
`O=C(Nc1ccc2nc(-c3ccccc3)oc2c1)c1ccco1` gave VCAM1 TNFa inh -17, IL1B NFkB inh -40, HUVEC tox TNFa -1, HUVEC tox IL1B -39 and NFkB transloc pot 40*.
For c1ccc(-n2nnnc2OCCOc2nnnn2-c2ccccc2)cc1 the results were VCAM1 TNFa inh 15, IL1B NFkB inh 24, HUVEC tox TNFa -31, HUVEC tox IL1B 94* and NFkB transloc pot -24.
O=C(NCc1ccco1)C1CCN(S(=O)(=O)Cc2ccccc2)CC1 was read as IL1B NFkB inh -3, HUVEC tox IL1B -52 and NFkB transloc pot 3.
CCCn1nnnc1NC(=O)c1ccc(C)cc1Cl was read as VCAM1 TNFa inh -4, IL1B NFkB inh -21, HUVEC tox TNFa -9, HUVEC tox IL1B -21 and NFkB transloc pot 21.
COc1ccc(OC)c(S(=O)(=O)n2nnc3cc(Cl)ccc32)c1 was read as VCAM1 TNFa inh -21, IL1B NFkB inh 1, HUVEC tox TNFa 8, HUVEC tox IL1B 23 and NFkB transloc pot -1.
Screening CCOCCCNC(=O)C(NC(=O)c1cnccn1)c1ccc(C)cc1 (stereo unspecified) returned VCAM1 TNFa inh -6, IL1B NFkB inh -18, HUVEC tox TNFa -6, HUVEC tox IL1B -5 and NFkB transloc pot 18.
Cc1c(C(=O)OC(C)C)[nH]c2c1C(=O)CC(C)(C)C2 was read as VCAM1 TNFa inh 4, IL1B NFkB inh 96*, HUVEC tox TNFa -6, HUVEC tox IL1B 87* and NFkB transloc pot -96.
Screening Cc1nn(-c2ncc(C(F)(F)F)cc2Cl)c(=O)n1-c1ccccc1Cl returned VCAM1 TNFa inh 17, IL1B NFkB inh 31*, HUVEC tox TNFa 13, HUVEC tox IL1B 19 and NFkB transloc pot -31.
CC(C)CCNC(=O)C(c1cccs1)N(CC1CCCO1)C(=O)Cn1nnc2ccccc21 (stereo unspecified) was read as IL1B NFkB inh 99*, HUVEC tox IL1B 91* and NFkB transloc pot -99.
`COc1ccccc1-c1cc(C(=O)N/N=C/C=C/c2ccccc2[N+](=O)[O-])c2ccccc2n1` gave VCAM1 TNFa inh -18, IL1B NFkB inh -42, HUVEC tox TNFa 0, HUVEC tox IL1B -2 and NFkB transloc pot 42*.
`O=[N+]([O-])c1ccccc1CNC(Cc1ccccc1)c1ccccc1` (stereo unspecified) gave VCAM1 TNFa inh 13 and HUVEC tox TNFa -24.
Screening CCC(C)(C)NC(=O)C(c1cccc(OC)c1)N(C(=O)c1ccn[nH]1)c1cccc(OC)c1 (stereo unspecified) returned VCAM1 TNFa inh -12, IL1B NFkB inh 19, HUVEC tox TNFa -36, HUVEC tox IL1B -8 and NFkB transloc pot -19.
Screening CN(C1CCCCC1)S(=O)(=O)c1ccc(-n2cnnn2)cc1 returned VCAM1 TNFa inh -7, IL1B NFkB inh -50, HUVEC tox TNFa -31, HUVEC tox IL1B -21 and NFkB transloc pot 50*.
C/C(=C\c1ccccc1)CN1CCC(C(=O)N2CCC(C)CC2)CC1 was read as VCAM1 TNFa inh 3, IL1B NFkB inh -46, HUVEC tox TNFa -8, HUVEC tox IL1B -15 and NFkB transloc pot 46*.
For Cc1cc(C)c(S(=O)(=O)N2CCN(c3ccc([N+](=O)[O-])c(-n4nc(C)cc4C)c3)CC2)c(C)c1 the results were VCAM1 TNFa inh -23, IL1B NFkB inh -10, HUVEC tox IL1B -11 and NFkB transloc pot 7.
`Cc1cc(C)n(-c2nc3ccccc3nc2N2CCCCCC2)n1` gave VCAM1 TNFa inh -5, IL1B NFkB inh 1, HUVEC tox TNFa -15, HUVEC tox IL1B -2 and NFkB transloc pot -1.
